A selection: hits, their analogues and other compounds. The true share with any hit is near 6.1%.
DRD3 agonist: activates the human D3 dopamine receptor; D3R DiscoveRx beta-arrestin cells, luminescence, 90 min; max activation, %; 0.58% of 410,000 active; AID 652048; in the data active means max activation above about 30%
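Agonist-mode cell screen: cells plated at 1500/well and incubated overnight at 37 °C, then exposed to library compounds for 90 min at 37 °C. Detection reagent was added for 30–60 min at room temperature, and luminescence was read.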
D1 potentiator: enhances dopamine response at the human D1 receptor | potentiation, % at 10 µM | 0.036% of 360,000 active | HEK293 TREx D1 cells, calcium flux, dopamine EC20 potentiation; in the data active means potentiation above about 30%
Target sequence (P21728 whole entry, looked up): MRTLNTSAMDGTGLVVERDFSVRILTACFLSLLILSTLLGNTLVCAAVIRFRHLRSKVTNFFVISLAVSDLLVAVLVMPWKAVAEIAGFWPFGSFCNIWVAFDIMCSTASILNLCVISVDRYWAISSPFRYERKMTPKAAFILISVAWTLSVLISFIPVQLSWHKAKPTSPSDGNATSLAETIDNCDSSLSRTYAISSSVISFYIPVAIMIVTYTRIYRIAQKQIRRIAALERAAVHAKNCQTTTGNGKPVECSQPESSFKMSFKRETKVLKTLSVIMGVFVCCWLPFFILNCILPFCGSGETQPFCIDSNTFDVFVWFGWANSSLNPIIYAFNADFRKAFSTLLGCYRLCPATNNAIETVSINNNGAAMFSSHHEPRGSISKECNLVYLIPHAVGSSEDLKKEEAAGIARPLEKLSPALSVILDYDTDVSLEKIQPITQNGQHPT
D1 agonist: human D1 receptor agonism | P21728 | activation, % at 2 µM | HEK293 T-REx D1 cells, calcium flux, agonist mode | AID 504660 | 1% of 360,000 active; in the data active means activation above about 30%
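Agonism was scored from calcium flux recorded over 180 s (1 read/s) after pintool compound addition, following a 10-cycle baseline. Cells were inducible force-coupled HEK293 TREx D1, plated overnight at 30 C and loaded with no-wash calcium dye.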
DRD3 antagonist: antagonists of human D3 dopamine receptor; D3R cells, DiscoveRx beta-arrestin luminescence, antagonist mode; active compounds read low; AID 652054; P35462; max response, negative = inhibition, %; 2.5% of 360,000 active; in the data active means max response below about -50%
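Cells expressing the human receptor were seeded at 1500 cells/well, incubated overnight at 37 degrees C in 5% CO2, then exposed to library compounds with dopamine controls for 90 minutes at 37 degrees C before luminescent detection.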
D1 antag: blocks dopamine activation of the human D1 receptor; HEK293 TREx D1 cells, calcium flux, dopamine EC80; active compounds read low; activity change, negative = inhibition, % at 10 µM; 3.2% of 360,000 active; in the data active means activity change below about -30%
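Tetracycline-induced HEK293 Trex D1 cells, force-coupled to calcium, dye-loaded; compounds added and read 180 s, then EC80 dopamine added and calcium flux tracked kinetically another 180 s.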
Each line names hits and unclear results; the compound was inactive in the other large screens; ! = not confirmed by another sample.

CCOC(=O)c1ccc(NC(=O)c2ccc(CN3CCc4ccccc4C3)cc2)cc1	DRD3 antagonist inconclusive
CCCN1CCN(C(=O)Cn2nc(C)n3c(cc4c(OC)cccc43)c2=O)CC1	DRD3 agonist 45 (no result: D1 potentiator, D1 agonist, D1 antag)
Cc1ccc(NC(=O)CSc2nncn2N)cc1C	none
Cc1cccc2c1-c1sc(C(=O)Nc3cccc([N+](=O)[O-])c3C)cc1CO2	D1 agonist 31
COc1ccc(-c2nnc(SCC(=O)Nc3ccc(Cl)cc3)n2C)cc1	DRD3 antagonist -57
CCC1Oc2ccc(C)cc2N(CC(=O)NCCCN2CCCC2)C1=O (centres undefined)	DRD3 antagonist -68
COc1cc(C(=S)N2CCOCC2)ccc1OC(=O)c1cc([N+](=O)[O-])c(C)c([N+](=O)[O-])c1	none
COc1ccc(Cl)cc1NC(=O)CSc1nc(-c2ccco2)cc(C(F)(F)F)n1	none (no result: DRD3 antagonist)
Cc1ccc2c(c1)C(c1ccccc1)N(C(=O)c1ccc(S(=O)(=O)N3CCCCC3)cc1)CC(=O)N2 (centres undefined)	D1 antag -48 (no result: DRD3 antagonist)
Cc1cnc(-c2nc3ccccc3n2C(C)C(=O)Nc2c(C)cccc2C)cn1 (centres undefined)	none (no result: D1 potentiator, D1 agonist, D1 antag)
Cc1ccc(NC(=O)Cn2c(=O)c(C(F)(F)F)nc3ccccc32)c(C)c1	none (no result: DRD3 antagonist)
O=C(Cn1cc(C(=O)C2CCCCC2)c2ccccc21)Nc1ccccc1Cl	none (no result: DRD3 antagonist)
COc1ccc(-c2nc3c4ccccc4ccn3c2Cc2cccc(F)c2)cc1OC	none (no result: D1 potentiator, D1 agonist, D1 antag)
COc1ccc(N(C)C(=O)c2cc(S(=O)(=O)N3CCc4ccccc43)cn2C)c(OC)c1	D1 antag -55 (no result: DRD3 antagonist)
Cn1nnnc1SCCCNCc1ccccc1OCc1ccccc1Cl	D1 agonist 119, D1 antag -46 (no result: DRD3 antagonist)
CC1(c2ccccc2)OC(C(=O)O)=CC1=O (centres undefined)	none (no result: D1 potentiator, D1 agonist, DRD3 antagonist, D1 antag)
COc1ccccc1NC(=O)Cc1ccc(-c2ccccc2)cc1	D1 antag -39
CC(=O)C1=C(c2ccc(F)cc2)N(C(C)=O)n2c(nnc2C2CCCCC2)S1	none (no result: DRD3 antagonist, D1 antag)
CCOC(=O)C1CCN(C2CCN(Cc3nc(-c4ccccc4)no3)CC2)CC1	none
O=c1cc(CSc2ccc(Cl)cc2)nc(-c2ccccc2)[nH]1	none
Cc1cc(OCc2cc(C(=O)NCC3(C)COC3)no2)cc(C)c1Cl	D1 antag -41
CC(=O)COc1ccc2cc(-c3ccccc3)c(=O)oc2c1	none
CC(NC(=O)CN1C(=O)NC2(CCCC2)C1=O)c1ccc2ccccc2c1 (centres undefined)	none
CCc1ccc(C(=O)c2cn(CC(=O)Nc3ccc(OC)cc3OC)c3ccc(CC)cc3c2=O)cc1	none (no result: DRD3 antagonist)
CCC(=O)Nc1nc2ccccc2n1CCN(C)C	DRD3 antagonist -81
COc1cc([C@@H]2c3cc4c(cc3C(O[C@@H]3O[C@@H]5COC(c6cccs6)O[C@H]5[C@H](O)[C@H]3O)C3COC(=O)[C@@H]32)OCO4)cc(OC)c1O (some centres undefined)	none (no result: D1 potentiator, D1 agonist, DRD3 antagonist, D1 antag)
CCOC(=O)N1CCN(c2cc(=O)n(-c3ccc(OCC)cc3)c(=O)[nH]2)CC1	none
CCN(CC)CCNC(=O)c1ccc(NC(C)=O)cc1	D1 antag -34.2!
CC(=O)N=C1C=CC(=CN(O)C(C)(C)Cc2ccccc2)C=C1	DRD3 antagonist -54
Cc1nc(N)nc(N)c1/C=C/C(C)(C)c1ccc(Cl)cc1	D1 agonist 38
O=C(NCc1ccco1)Nc1ccc2nsnc2c1	DRD3 antagonist -59
COc1cc(/C=N/NC(=O)C[n+]2ccccc2)cc(OC)c1OC	none
CCc1ccc(S(=O)(=O)c2nnn3c2nc(Nc2ccc(NC(C)=O)cc2)c2sccc23)cc1	none (no result: DRD3 antagonist)
COc1cc(OC)c2c(-c3ccccc3)cc(=O)oc2c1C(CCN1CCOCC1)c1ccc2c(c1)OCO2 (centres undefined)	none (no result: D1 potentiator, D1 agonist, D1 antag)
O=C(COC(=O)c1ccc([N+](=O)[O-])o1)NCCCc1ccccc1	DRD3 antagonist -51 (no result: D1 potentiator, D1 agonist, D1 antag)
CCCOc1ccc(C(=O)NC(=S)NNC(=O)c2c(-c3ccccc3)noc2C)cc1	D1 agonist 207.3
CCOC(=O)C1=C(CNCc2ccccc2)NC(=O)NC1c1ccc(C)cc1 (centres undefined)	none (no result: DRD3 antagonist)
CN(C)/C=C1/C=C(C=O)OC1=O	none
O=C(c1ccccc1)c1ccc(O)c(O)c1O	none (no result: D1 potentiator, D1 agonist, D1 antag)
CC1(C)C(\C=C/C=C\C=C/C=C2/N(CCCCS(=O)(=O)O)c3ccc4ccccc4c3C2(C)C)=[N+](CCCCS(=O)(=O)[O-])c2ccc3ccccc3c21	none (no result: D1 potentiator, D1 agonist, DRD3 antagonist, D1 antag)
Cc1ccc(S(=O)(=O)N2CCOCC2)cc1C(=O)NC1CCN(Cc2ccccc2)CC1	none (no result: D1 potentiator, D1 agonist, D1 antag)
COc1ccc(C(CNC(=O)c2ccc(-n3cnnn3)cc2)N2CCOCC2)cc1 (centres undefined)	D1 antag -47
OC[C@@H]1[C@@H](c2ccc(Cl)cc2)C(c2ccc(F)cc2)=NN1c1ccccc1	none (no result: D1 potentiator, D1 agonist, D1 antag)
O=c1[nH]c(=S)n(-c2ccc(Br)cc2)c2ncccc12	none (no result: D1 potentiator, D1 agonist, D1 antag)
COc1ccc(C(CNC(=O)C(C)c2ccc3cc(OC)ccc3c2)N(C)C)cc1 (centres undefined)	DRD3 antagonist -76
Cc1cc(-c2ccc(C(C)C)c(S(=O)(=O)NCCN3CCC(C)CC3)c2)on1	D1 agonist 44
CCN(CC)c1ccc(/C=C(\C#N)c2nc(-c3cccs3)c(NC(C)=O)s2)cc1	D1 agonist 213.5 (no result: DRD3 agonist, DRD3 antagonist)
O=C(NCc1ccccc1C(F)(F)F)C1CC(c2cccc(F)c2)=NO1 (centres undefined)	D1 antag -91
CC(C)(C)OC(=O)NCCCCCNC(=O)c1nc[nH]c1C(=O)NCC(=O)OCc1ccccc1	none (no result: D1 potentiator, D1 agonist, D1 antag)
Cn1cc(CNC(=O)c2cc(-c3ccccc3)nc3ccc(Br)cc23)cn1	D1 antag -33.6
Cc1ccc(CNC(=O)c2cc3c(=O)n(C)c4ccccc4c3n2C)o1	D1 antag -45 (no result: D1 potentiator)
Cc1cc(C(=O)NCCc2ccc(Cl)cc2)c2c(C)nn(-c3ccccc3)c2n1	none (no result: DRD3 antagonist)
c1coc(CNc2ncnc3[nH]ncc23)c1	D1 antag -40.7
CCC(CO)(CO)N(CC(=O)Nc1ccc(OC)cc1)CC(=O)Nc1ccc(OC)cc1	none
COc1ccc(NC(=O)c2cccc(N3C(=O)C4CC=C(C)CC4C3=O)c2)c(OC)c1 (centres undefined)	D1 antag -51
N#C/C(=C\c1cn(Cc2ccc(F)cc2)c2ccccc12)C(=O)NCc1ccco1	D1 antag -36
CCOc1cc(S(=O)(=O)n2ccc(C)n2)ccc1Br	D1 antag -37
CN1CCN(C(=O)CSc2nnc(COc3ccc(Cl)cc3)o2)CC1	D1 antag -36.7 (no result: D1 potentiator)
Cn1c(-c2sccc2OCc2ccccc2)n[nH]c1=S	DRD3 antagonist -54
C=CCn1c(SCC(=O)NC2CCCCC2)nnc1-c1sc(N)nc1C	DRD3 antagonist -51
Cc1ccc(Cl)cc1N1CCN(CC(=O)NC2CCCc3ccccc32)CC1 (centres undefined)	none
Cc1c(NC(=O)CSc2nnc(-c3cccc(Cl)c3)o2)c(=O)n(-c2ccccc2)n1C	DRD3 antagonist -72
